Test [1] addresses Bile acid receptor (Homo sapiens) (UniProt Q96RI1). Put plainly: ATG_IR1_CIS: Attagene CIS-FACTORIAL HepG2 Assay for human Nuclear Receptor Subfamily 1 Group H Member 4 (NR1H4), IR1 submotif (AID 2282946). The note with it: IR1 reporter transcription, actives raise or lower the signal. The gist of the method: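 Transient MRTU transfection, HepG2; 24 h dosing; RNA → RT-PCR → 6-FAM primer extension → HpaI digest → capillary electrophoresis fluorescence. Gain/loss of signal fitted relative to DMSO.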

The nature of test [2]: ATG_ISRE_CIS: Attagene CIS-FACTORIAL HepG2 Assay for human Interferon Regulatory Factor 1 (IRF1) binding to an Interferon-Stimulated Response Element (ISRE) (AID 2282948). The note with it: HepG2 ISRE cis-reporter (Attagene), mRNA transcription readout; actives raise or lower the signal. The gist of the method:
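Transiently transfected HepG2 cells carrying cis-element reporter units, dosed 24 hours. Reporter mRNA quantified by RT-PCR, fluorescent primer extension, HpaI digestion and capillary electrophoresis. Bidirectional fitting relative to DMSO.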

Test [3] is described as follows: ATG_M_32_CIS: Attagene CIS-FACTORIAL HepG2 Assay for M32 Transcription Factor (Internal Marker) (AID 2282949).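 Also: background control marker of the multiplexed CIS panel rather than a real target.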 The following applies: HepG2 Attagene cis-factorial M32 reporter, mRNA; actives raise or lower the signal. Summed up:
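Internal background marker read-out: RT-PCR/capillary electrophoresis fluorescence of reporter transcripts from transiently transfected HepG2 cells after 24 h chemical exposure. Activity fitted bidirectionally relative to DMSO negative control.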

The target of test [4] is Hypoxia-inducible factor 1-alpha (Homo sapiens) (UniProt Q16665). Put plainly: ATG_HIF1a_CIS: Attagene CIS-FACTORIAL HepG2 Assay for human Hypoxia Inducible Factor 1 (HIF1A) (AID 2282951). The note with it: HepG2 Attagene cis-factorial HIF1a reporter transcription; actives raise or lower the signal. The gist of the method: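 Measures endogenous transcription-factor activity through cis-regulated reporter mRNA in HepG2. Cells dosed 24 h; transcripts quantified by RT-PCR with 6-FAM-labelled products separated by capillary electrophoresis; DMSO serves as negative control.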

The target of test [5] is Hepatocyte nuclear factor 6 (Homo sapiens) (UniProt Q9UBC0). The test is described as follows: ATG_HNF6_CIS: Attagene CIS-FACTORIAL HepG2 Assay for human Hepatocyte Nuclear Factor 6 (HNF6) (AID 2282952). The note with it: HepG2 Attagene cis-factorial HNF6 reporter transcription; actives raise or lower the signal. Summed up: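 Reporter mRNA induction or loss in HepG2 after 24 h exposure; transient cis-MRTU transfection; fragments quantified by capillary electrophoresis; bidirectional analysis, DMSO as negative control.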

The target in test [6] is Heat shock factor protein 1 (Homo sapiens) (UniProt Q00613). Put plainly: ATG_HSE_CIS: Attagene CIS-FACTORIAL HepG2 Assay for human Heat Shock Transcription Factor 1 (HSE) (AID 2282953). The following applies: HepG2 HSE cis-reporter, Attagene RNA transcription; actives raise or lower the signal. Summed up: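 Cells were transfected with cis-element-driven reporter constructs, dosed for 24 h, then total RNA was reverse-transcribed and reporter cDNA amplified, FAM-labelled and digested with HpaI. Fragments were resolved by capillary electrophoresis; gain or loss was fitted against DMSO.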

Test [7] can be described thus: ATG_MRE_CIS: Attagene CIS-FACTORIAL HepG2 Assay for human Metal Responsive Element (MRE) (AID 2282954). The following applies: HepG2 MRE cis-reporter transcription, Attagene multiplex; actives raise or lower the signal. Summed up:
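HepG2 cells transiently transfected with multiple cis-element reporter units measure endogenous MTF1-driven transcription. After 24 h compound exposure, reporter mRNA is quantified by RT-PCR with 6-FAM labelling, HpaI digestion and capillary electrophoresis; bidirectional fits versus DMSO.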

In test [8] the target is Paired box protein Pax-6 (Homo sapiens) (UniProt P26367). The test is described as follows: ATG_Pax6_CIS: Attagene CIS-FACTORIAL HepG2 Assay for human Paired Box 6 (PAX6) (AID 2282956). The following applies: HepG2 CIS-FACTORIAL PAX6 reporter transcription, RNA readout; actives raise or lower the signal. The gist of the method: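 HepG2 cells transiently transfected with cis-promoter-driven multiplexed reporter units sensing endogenous transcription factor activity; 24 h chemical exposure. Reporter mRNA quantified by RT-PCR, 6-FAM labelling, HpaI digestion and capillary electrophoresis; bidirectional fit versus DMSO baseline.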

Test [9] can be described thus: ATG_PXRE_CIS: Attagene CIS-FACTORIAL HepG2 Assay for human Pregnane X Receptor Element (PXRE) (AID 2282957). The following applies: HepG2 Attagene CIS-FACTORIAL PXRE reporter, mRNA; actives raise or lower the signal. Summed up:
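Transiently transfected HepG2 cells were dosed and incubated for 24 h. RNA was then isolated, DNase-treated, reverse-transcribed and reporter sequences amplified. Labeled, HpaI-digested fragments were quantified by capillary electrophoresis against DMSO.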

Test [10] in a line: ATG_PPRE_CIS: Attagene CIS-FACTORIAL HepG2 Assay for human Peroxisome Proliferator-activated Response Element (PPRE) (AID 2282958). The following applies: HepG2 PPRE cis-element reporter, Attagene transcription factor profiling; actives raise or lower the signal. The gist of the method: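 Cells are first transfected transiently with the multiplexed reporter library, then dosed for 24 h. Total RNA is reverse-transcribed, amplified, fluorescently end-labeled and HpaI-cut before capillary electrophoresis; activity is fitted bidirectionally against DMSO controls.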

Test [11] is described as follows: ATG_RORE_CIS: Attagene CIS-FACTORIAL HepG2 Assay for human RAR-related Orphan Receptor Element (RORE) (AID 2282959). The following applies: HepG2 Attagene cis-factorial RORE reporter, mRNA; actives raise or lower the signal. Summed up: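 Cells were HepG2 carrying transfected cis-regulated reporter constructs, dosed for 24 hours. Total RNA was reverse-transcribed and reporter cDNA amplified, fluorescently labeled and sized by capillary electrophoresis. Activity was fitted bidirectionally relative to DMSO.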

Test [12] in a line: ATG_Sox_CIS: Attagene CIS-FACTORIAL HepG2 Assay for human SRY-box transcription factor (SOX) (AID 2282960). The note with it: HepG2 Attagene cis-factorial SOX reporter, mRNA; actives raise or lower the signal. Summed up: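 Transient MRTU transfection of HepG2; 24 h compound incubation; TriZol RNA, oligo(dT) RT, PCR, 6-FAM primer extension, HpaI cut, CE. Bidirectional fit, DMSO = baseline.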

In test [13] the target is Transcription factor Sp1 (Homo sapiens) (UniProt P08047). The test is described as follows: ATG_Sp1_CIS: Attagene CIS-FACTORIAL HepG2 Assay for human Specificity Protein 1 (Sp1) (AID 2282961). The following applies: HepG2 Sp1 cis-reporter transcription, actives raise or lower the signal. The gist of the method: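 Endogenous Sp1 activity was gauged in human liver HepG2 cells bearing transfected reporter units under a cis-regulating promoter. After 24 h dosing, reporter mRNA was quantified by RT-PCR with capillary electrophoresis, and activity fitted bidirectionally versus DMSO.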

Test [14] can be described thus: ATG_SREBP_CIS: Attagene CIS-FACTORIAL HepG2 Assay for human Sterol Regulatory Element Binding (SREBP) (AID 2282962). The note with it: HepG2 Attagene cis-factorial SREBP reporter, mRNA; actives raise or lower the signal. Summed up:
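HepG2 cells transiently transfected with multiplexed cis-promoter reporter units sensing endogenous transcription factors; reporter mRNA measured 24 h after dosing by RT-PCR, 6-FAM labeling, HpaI digestion and capillary electrophoresis. Bidirectional fit versus DMSO.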

Test [15] has as its target Signal transducer and activator of transcription 3 (Homo sapiens) (UniProt P40763). The test is described as follows: ATG_STAT3_CIS: Attagene CIS-FACTORIAL HepG2 Assay for human Signal Transducer and Activator of Transcription 3 (STAT3) (AID 2282963). The note with it: HepG2, Attagene cis-factorial STAT3 reporter transcription; actives raise or lower the signal. Summed up:
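HepG2 cells transiently transfected with cis-element-driven multiple reporter transcription units; after 24 h chemical exposure, reporter mRNA measured by RT-PCR, 6-FAM primer-extension labelling, HpaI digestion and capillary electrophoresis. Bidirectional fitting versus DMSO baseline.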

A short description of test [16]: ATG_TA_CIS: Attagene CIS-FACTORIAL HepG2 Assay for human TA Basal Promoter (AID 2282964). The note with it: HepG2 Attagene CIS-factorial TA basal promoter reporter; actives raise or lower the signal. Summed up: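 Steps: transfect HepG2 with MRTUs; dose 24 h; isolate RNA, DNase-treat, reverse-transcribe; PCR and FAM-label reporter cDNA; digest with HpaI 2h at 37 C; run capillary electrophoresis. Activity fitted both directions against DMSO.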

Test [17] can be described thus: ATG_TCF_b_cat_CIS: Attagene CIS-FACTORIAL HepG2 Assay for human T-Cell-Factor with beta-catenin (TCF/b-cat) (AID 2282965). The following applies: HepG2 TCF/beta-catenin cis-reporter transcription, actives raise or lower the signal. The gist of the method:
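In this cis-format system, transfected HepG2 cells report endogenous transcription factor activity. Readout after 24 h exposure is reporter transcript abundance from RT-PCR and capillary electrophoresis, analysed for gain or loss of signal versus DMSO.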

Test [18] is described as follows: ATG_M_06_CIS: Attagene CIS-FACTORIAL HepG2 Assay for M06 Transcription Factor (Internal Marker) (AID 2282950). The following applies: HepG2 Attagene CIS-FACTORIAL M06 internal marker reporter; actives raise or lower the signal. Summed up: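 Steps: transfect HepG2 with multiplexed cis-element reporter constructs; dose chemical 24 h; extract RNA with DNase treatment; reverse-transcribe, PCR-amplify, 6-FAM label, HpaI digest; separate fragments by capillary electrophoresis. Activity fitted both directions versus DMSO.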

Test [19] in a line: ATG_PBREM_CIS: Attagene CIS-FACTORIAL HepG2 Assay for human Phenobarbital-responsive Enhancer Module (PBREM) (AID 2282955). The note with it: HepG2 PBREM cis-reporter, Attagene multiplexed transcription; actives raise or lower the signal. The gist of the method:
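Fluorescence of labelled reporter cDNA fragments, resolved by capillary electrophoresis, gives mRNA induction in transfected HepG2 cells treated for 24 h; DMSO serves as negative control and baseline.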

The source made the active and inactive calls. The calls were made as follows: active = hit-call score of the fitted dose curve at least 0.9, where 1 is the maximum; inactive = score below 0.9.

Chain of Transcription factor Sp1 (Homo sapiens) (P08047 whole entry, looked up): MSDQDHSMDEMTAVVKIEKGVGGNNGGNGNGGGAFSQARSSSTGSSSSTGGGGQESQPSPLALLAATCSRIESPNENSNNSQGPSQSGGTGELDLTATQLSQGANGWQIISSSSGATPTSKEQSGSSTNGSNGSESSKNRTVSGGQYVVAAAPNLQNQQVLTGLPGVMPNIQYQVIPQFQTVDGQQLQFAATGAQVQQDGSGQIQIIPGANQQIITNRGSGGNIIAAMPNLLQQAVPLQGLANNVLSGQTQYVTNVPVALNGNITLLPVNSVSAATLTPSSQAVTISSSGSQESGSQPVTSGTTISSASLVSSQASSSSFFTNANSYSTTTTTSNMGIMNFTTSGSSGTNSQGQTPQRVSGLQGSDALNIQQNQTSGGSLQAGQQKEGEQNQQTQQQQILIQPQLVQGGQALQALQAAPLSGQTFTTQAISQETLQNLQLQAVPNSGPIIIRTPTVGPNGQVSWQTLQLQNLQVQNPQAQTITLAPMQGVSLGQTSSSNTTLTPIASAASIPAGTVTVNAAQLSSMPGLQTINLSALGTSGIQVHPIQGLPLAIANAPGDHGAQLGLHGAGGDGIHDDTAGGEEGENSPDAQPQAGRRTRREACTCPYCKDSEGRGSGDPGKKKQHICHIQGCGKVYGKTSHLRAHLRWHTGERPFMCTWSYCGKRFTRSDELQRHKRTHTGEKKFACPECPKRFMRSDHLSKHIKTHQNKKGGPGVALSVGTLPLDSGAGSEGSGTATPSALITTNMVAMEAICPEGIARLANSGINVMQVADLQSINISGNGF
Chain of Hypoxia-inducible factor 1-alpha (Homo sapiens) (Q16665 whole entry, looked up): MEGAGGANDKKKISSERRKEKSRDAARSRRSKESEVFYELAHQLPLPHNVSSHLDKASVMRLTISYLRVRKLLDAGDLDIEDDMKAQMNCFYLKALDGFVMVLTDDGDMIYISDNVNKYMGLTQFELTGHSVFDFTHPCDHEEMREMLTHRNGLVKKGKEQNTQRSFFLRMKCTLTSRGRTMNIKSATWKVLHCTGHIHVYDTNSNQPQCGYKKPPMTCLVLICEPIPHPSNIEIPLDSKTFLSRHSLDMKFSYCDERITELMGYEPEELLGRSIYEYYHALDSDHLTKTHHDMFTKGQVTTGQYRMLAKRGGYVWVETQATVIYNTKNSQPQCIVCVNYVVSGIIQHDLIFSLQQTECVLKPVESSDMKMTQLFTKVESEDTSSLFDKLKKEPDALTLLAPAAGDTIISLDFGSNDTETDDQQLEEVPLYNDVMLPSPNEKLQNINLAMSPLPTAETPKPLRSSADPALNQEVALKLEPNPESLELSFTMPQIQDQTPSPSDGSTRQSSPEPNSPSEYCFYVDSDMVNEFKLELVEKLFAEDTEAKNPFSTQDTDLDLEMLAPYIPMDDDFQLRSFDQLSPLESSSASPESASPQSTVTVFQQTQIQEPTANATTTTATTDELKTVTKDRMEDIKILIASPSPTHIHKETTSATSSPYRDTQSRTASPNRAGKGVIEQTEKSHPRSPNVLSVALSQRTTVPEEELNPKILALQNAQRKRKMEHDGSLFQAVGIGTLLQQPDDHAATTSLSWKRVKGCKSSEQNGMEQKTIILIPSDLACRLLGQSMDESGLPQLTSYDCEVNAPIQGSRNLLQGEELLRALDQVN
Chain of Paired box protein Pax-6 (Homo sapiens) (P26367 whole entry, looked up): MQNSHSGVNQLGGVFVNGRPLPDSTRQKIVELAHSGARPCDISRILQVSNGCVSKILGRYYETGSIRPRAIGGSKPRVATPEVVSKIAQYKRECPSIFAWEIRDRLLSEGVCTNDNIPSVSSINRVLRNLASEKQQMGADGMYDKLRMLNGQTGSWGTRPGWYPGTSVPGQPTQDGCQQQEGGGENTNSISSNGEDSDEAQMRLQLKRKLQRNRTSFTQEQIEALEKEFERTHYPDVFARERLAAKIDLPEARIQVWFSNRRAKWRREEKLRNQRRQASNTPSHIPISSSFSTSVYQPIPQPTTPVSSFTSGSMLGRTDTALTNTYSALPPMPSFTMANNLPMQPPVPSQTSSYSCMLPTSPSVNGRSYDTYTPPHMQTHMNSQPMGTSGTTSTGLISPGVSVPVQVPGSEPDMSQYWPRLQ
Chain of Hepatocyte nuclear factor 6 (Homo sapiens) (Q9UBC0 whole entry, looked up, the tested form may be a part): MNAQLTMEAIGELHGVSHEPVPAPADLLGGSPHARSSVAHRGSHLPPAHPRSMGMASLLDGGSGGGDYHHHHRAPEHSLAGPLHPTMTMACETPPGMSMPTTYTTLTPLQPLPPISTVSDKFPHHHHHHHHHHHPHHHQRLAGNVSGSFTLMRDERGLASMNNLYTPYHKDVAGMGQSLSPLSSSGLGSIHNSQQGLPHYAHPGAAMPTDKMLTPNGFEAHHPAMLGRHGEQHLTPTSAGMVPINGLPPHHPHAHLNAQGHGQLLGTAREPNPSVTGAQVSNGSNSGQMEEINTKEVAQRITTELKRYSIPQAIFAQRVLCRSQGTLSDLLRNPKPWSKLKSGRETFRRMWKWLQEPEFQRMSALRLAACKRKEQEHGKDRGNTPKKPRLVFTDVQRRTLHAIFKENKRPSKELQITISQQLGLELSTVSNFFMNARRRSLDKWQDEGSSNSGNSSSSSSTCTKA
Chain of Signal transducer and activator of transcription 3 (Homo sapiens) (P40763 whole entry, looked up): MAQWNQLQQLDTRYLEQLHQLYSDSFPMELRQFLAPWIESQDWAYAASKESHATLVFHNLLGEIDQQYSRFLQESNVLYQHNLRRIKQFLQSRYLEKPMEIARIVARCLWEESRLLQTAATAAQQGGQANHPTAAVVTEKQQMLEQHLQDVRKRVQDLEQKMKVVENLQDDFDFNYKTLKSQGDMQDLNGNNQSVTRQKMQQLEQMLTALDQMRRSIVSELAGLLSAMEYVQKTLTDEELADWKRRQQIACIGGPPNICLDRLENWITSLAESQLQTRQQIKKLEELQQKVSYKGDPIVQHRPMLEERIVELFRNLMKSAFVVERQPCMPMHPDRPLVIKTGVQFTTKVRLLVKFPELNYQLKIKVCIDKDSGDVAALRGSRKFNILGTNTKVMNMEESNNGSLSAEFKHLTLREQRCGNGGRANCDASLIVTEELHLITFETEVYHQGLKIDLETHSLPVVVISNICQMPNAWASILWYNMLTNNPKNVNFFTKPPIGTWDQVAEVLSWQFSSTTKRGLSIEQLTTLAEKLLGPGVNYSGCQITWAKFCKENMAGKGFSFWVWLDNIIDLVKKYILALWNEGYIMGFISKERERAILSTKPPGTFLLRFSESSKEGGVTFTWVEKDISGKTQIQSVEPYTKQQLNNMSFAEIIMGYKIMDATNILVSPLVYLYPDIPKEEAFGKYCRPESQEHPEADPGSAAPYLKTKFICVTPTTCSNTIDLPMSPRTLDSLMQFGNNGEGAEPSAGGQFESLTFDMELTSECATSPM
Chain of Bile acid receptor (Homo sapiens) (Q96RI1 whole entry, looked up): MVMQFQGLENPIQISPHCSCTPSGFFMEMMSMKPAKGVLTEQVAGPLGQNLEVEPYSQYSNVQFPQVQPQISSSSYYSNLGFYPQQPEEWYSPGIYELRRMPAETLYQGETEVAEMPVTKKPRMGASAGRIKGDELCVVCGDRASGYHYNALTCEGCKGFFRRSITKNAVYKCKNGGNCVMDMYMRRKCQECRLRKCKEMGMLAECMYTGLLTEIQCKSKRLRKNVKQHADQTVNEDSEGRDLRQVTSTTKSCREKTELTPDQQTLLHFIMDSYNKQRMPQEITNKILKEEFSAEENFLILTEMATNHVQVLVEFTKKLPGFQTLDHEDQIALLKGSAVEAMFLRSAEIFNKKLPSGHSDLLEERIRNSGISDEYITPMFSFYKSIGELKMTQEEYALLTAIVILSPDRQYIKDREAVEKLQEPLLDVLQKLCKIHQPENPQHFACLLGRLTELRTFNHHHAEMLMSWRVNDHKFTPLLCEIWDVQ
Chain of Heat shock factor protein 1 (Homo sapiens) (Q00613 whole entry, looked up, the tested form may be a part): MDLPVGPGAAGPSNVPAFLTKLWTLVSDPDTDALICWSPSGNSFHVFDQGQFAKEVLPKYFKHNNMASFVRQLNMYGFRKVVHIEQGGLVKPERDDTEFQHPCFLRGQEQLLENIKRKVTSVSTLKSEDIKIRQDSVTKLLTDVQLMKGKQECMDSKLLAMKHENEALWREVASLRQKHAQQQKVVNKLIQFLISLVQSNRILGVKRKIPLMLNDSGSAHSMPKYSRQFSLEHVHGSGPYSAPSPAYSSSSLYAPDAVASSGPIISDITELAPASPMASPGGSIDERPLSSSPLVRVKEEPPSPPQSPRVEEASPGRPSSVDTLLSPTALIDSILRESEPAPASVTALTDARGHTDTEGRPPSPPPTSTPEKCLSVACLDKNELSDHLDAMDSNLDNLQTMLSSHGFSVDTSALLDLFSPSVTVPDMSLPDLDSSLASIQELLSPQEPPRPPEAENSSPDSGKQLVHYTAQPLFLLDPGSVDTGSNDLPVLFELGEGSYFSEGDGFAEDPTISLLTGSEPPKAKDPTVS

As to `CCCCC1CCC(O)CC1` (stereo unspecified), the outcome in [1], in [2], in test [3], in test [4], in test [5] and in test [6] was inactive. Further, the call in test [7], in test [8], in test [9], in [10], in [11] and in test [12] was inactive. Further, the call in [13], in [14], in test [15], in [16] and in test [17] was inactive.
Broadly, the AC50 is the midpoint of the concentration-response curve, whichever way the signal moves. Take `C=Cc1ccc(C(C)(C)C)cc1`: the compound was classed as inactive in test [1], in [2], in [3], in test [18], in test [4] and in [5]. For the same compound, the compound was called inactive in test [7], in [19], in test [10], in test [11], in [12] and in [13]. For the same compound, the compound was called inactive in test [14], in [15], in [16] and in test [17]. In test [9], the concentration at half-maximal activity (AC50) is 27.4 µM (active).
On to `Cc1cc(S(=O)(=O)O)ccc1N=Nc1c(O)ccc2ccccc12`, for which the compound was classed as inactive in test [1], in test [2], in test [3], in [18], in test [4] and in [5]. The compound was classed as inactive in test [6], in test [7], in [8], in test [9], in test [12] and in [13]. The compound was called inactive in test [15] and in [17].
With `O=C1NC2NC(=O)NC2N1` (stereo unspecified), the call in [1], in test [2], in test [3], in test [18], in [5] and in test [6] was inactive. For the same compound, the outcome in test [7], in test [8], in test [10], in [11], in [12] and in [13] was inactive. The compound was classed as inactive in test [14], in [15], in test [16] and in test [17]. The AC50 in [9] was 27.9 µM (active).
In the case of `COc1cc([C@@H]2c3cc4c(cc3[C@@H](O[C@@H]3O[C@@H]5CO[C@@H](C)O[C@H]5[C@H](O)[C@H]3O)[C@H]3COC(=O)[C@H]23)OCO4)cc(OC)c1O`, the compound was called inactive in test [1], in test [2], in [3], in test [18], in [4] and in test [5]. For the same compound, the compound was called inactive in test [7], in test [19], in test [8], in test [10], in test [11] and in test [12]. Also, the compound was called inactive in test [13], in test [15], in test [16] and in test [17]. The concentration at half-maximal activity (AC50) in test [9] is 35.2 µM (active).
Turning to `IC(I)I`, the outcome in test [1], in [2], in test [3], in [18], in test [4] and in [5] was inactive. In addition, the result in [6], in test [7], in [10], in test [11], in [12] and in test [14] was inactive. Moreover, the outcome in test [15], in test [16] and in test [17] was inactive. In addition, the AC50 in test [9] was 5.98 µM (active).
For the compound `CC=CC=CCOC(=O)C(C)C`, the result in test [1], in test [3], in test [18], in test [4], in [5] and in [7] was inactive. Moreover, the outcome in [8], in [10], in test [11], in test [13], in test [14] and in test [15] was inactive. Also, the call in test [16] and in test [17] was inactive. In addition, the figures for the half-maximal activity concentration (AC50) in test [2] and in test [9] were 100 µM (active) and 25 µM (active), respectively.
For the compound `c1ccc2[nH]cnc2c1`, the compound was called inactive in test [1], in test [2], in test [18], in [4], in test [5] and in test [6]. Besides, the outcome in [7], in [19], in test [8], in test [9], in test [10] and in [11] was inactive. Further, the compound was classed as inactive in test [12], in test [14], in [15], in test [16] and in [17].

The record behind these values is PubChem BioAssay (EPA / NIEHS).
